PMK inhibit: blocks S. pneumoniae phosphomevalonate kinase; purified PMK, PK/LDH-coupled NADH absorbance 340 nm; inhibition, % at 10 µM; 65,000 compounds, 0.49% hits; AID 539;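 active means top-ranked compounds by inhibition in the single 10 µM screen, taking a fixed number of the strongest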;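 further: 0% = full reaction with DMSO carrier and 100% = background rate without enzyme reaction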
MK inhibit: S. pneumoniae mevalonate kinase inhibition. purified MK, PK/LDH-coupled NADH absorbance 340 nm. inhibition, % at 10 µM. 65,000 compounds, 0.48% hits;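 active means ranked among the strongest by inhibition in the single 10 µM screen, a fixed top-ranked set picked for dose follow-up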
Spn DPM-DC inh: S. pneumoniae DPM-DC inhibition; purified DPM-DC, PK/LDH coupled NADH fluorescence; calls only at 10 µM; 65,000 compounds, 0.49% hits; AID 556;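 active means the 320 compounds with the highest percent inhibition in the single-dose primary screen, excluding strongly autofluorescent ones, cut at about 32% in these data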;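 further: kinetic rate of NADH fluorescence loss reporting ADP formed by the decarboxylase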
Autofluor 339: intrinsic fluorescence of library compounds, ex339/em460 – biochemical, MLSMR library, data from DPM-DC assay, artefact control, profiling panel; fluorescence fold increase at 10 µM; 65,000 compounds, 5.5% hits; compound autofluorescence, ex339/em460 nm, NADH buffer; hits give high values; 1 = no-compound wells, NADH background;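 active means at 10 µM, mean starting fluorescence two-fold or more over control wells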;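 further: signal is the first read of a kinetic run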
NADH enzymes: inhibitors of enzymes used to reach an NAD/NADH endpoint; coupled PK/LDH NADH assays, four targets; 65,000 compounds, 0.02% hits; IC50, µM (series often up to 10 µM), for the others: at the highest dose inhibition;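 active means single-dose screening hits from any of four coupled enzyme assays that gave an IC50 when retested across doses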;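 further: the DPM-DC format reads NADH fluorescence rather than 340 nm absorbance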
Abs 340nm: compound absorbs light at 340 nm. compound absorbance at 340 nm, fold over control. fold change at 10 µM. 65,000 tested, under 10 active. AID 708;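 active means at 10 µM dose, initial 340 nm absorbance at least 2 fold that of control wells; inactive means change under 2 fold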;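 further: initial absorbance extrapolated from kinetic A340 decline of NADH oxidation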
* = called active by the depositor; i = inactive; nt = not tested or not shown; + = active, no number; [ ] = remark or other dose. An excerpt weighted towards active compounds, which were near 6.8% of everything screened.

SMILES	PMK inhibit	MK inhibit	Spn DPM-DC inh	Autofluor 339	NADH enzymes	Abs 340nm
CNC(=O)c1ccsc1NC(=O)c1ccc(Cl)s1	0.0	6.0	i	1.15	5.0%	1.06
CCNc1nc(C)c2cc(Br)c(=O)n(CC)c2n1	5.0	7.0	nt	2.08*	6.0%	1.16
O=C(CCCc1c[nH]c2ccccc12)N1CCCCCC1	12.0	11.0	i	1.1	8.0%	0.98
N#Cc1nc(-c2cccs2)oc1NCc1ccc(Cl)cc1	9.0	12.0	nt	3*	4.0%	1.01
COC(=O)c1ccc(-n2nnnc2SCC(=O)NCc2cccc(C(=O)O)c2)cc1	6.0	4.0	i	1.09	3.0%	1.03
CSc1nnc(-c2ccccc2)o1	2.0	7.0	i	1.14	3.0%	1.03
N#CCCn1nc(-c2ccccc2)cc1Nc1ccccc1NC(=O)c1cccs1	0.0	9.0	i	1.09	3.0%	1.05
Cc1cc(OCC(O)CN(CCO)CCO)ccc1Cl (centres undefined)	16.0	6.0	i	1.04	7.0%	0.97
COc1ccc(-c2c3c(=O)n(C)c(=O)n(C)c3cn2-c2ccccc2)cc1	16.0	8.0	nt	3.82*	12.0%	1.02
CCc1ccc2[nH]cc(C(=O)N3CCCCCC3)c(=O)c2c1	10.0	5.0	i	1.04	6.0%	1.07
COc1ccc(CNc2ccc3c(c2)nc(C)n3C)cc1	19.0	9.0	i	1.23	9.0%	1.04
CC1(C)CC(=O)c2cc(OCC(=O)NCCN3CCCc4ccccc43)ccc2O1	14.0	0.0	nt	5.04*	7.0%	1.01
CCN(CC)c1ccc(C2C(C(=O)OC)=C(C)NC(C)=C2C(=O)OC)cc1	10.0	8.0	i	1.16	9.0%	1.06
COc1ccc(-c2oc3ncn4nc(COc5ccccc5)nc4c3c2-c2ccc(OC)cc2)cc1	6.0	6.0	nt	2.42*	6.0%	1.11
Cc1cc(=O)oc2cc(NC(=O)CCCC(=O)O)ccc12	11.0	5.0	nt	5*	8.0%	1.04
COc1ccccc1N1CCN(C(=O)CCc2ccc(S(=O)(=O)NCC(C)C)cc2)CC1	12.0	9.0	i	1.09	7.0%	1.02
CCCCCn1c(N)c(C#N)c2nc3ccccc3nc21	10.0	3.0	nt	5.03*	7.0%	1.05
Cn1cnnc1SCC(=O)Nc1sccc1C#N	16.0	0.0	i	1.07	5.0%	0.99
O=C(CSc1nnc(-c2ccccc2)o1)N1CCN(c2ccccc2)CC1	1.0	15.0	i	1.03	3.0%	0.98
COc1cccc(OC)c1OCC(C)CNCC1CCCO1 (centres undefined)	0.0	52.0*	i	1.07	17.0%	1.03
CCc1c(C)c2ccc(OCC(=O)OC(C)C)c(C)c2oc1=O	4.0	12.0	nt	3.61*	8.0%	1.12
CCCCCn1c(-c2ccco2)nc2nc3ccccc3nc21	0.0	0.0	nt	3.91*	0.0%	1.09
CCC(C)NC(=O)c1cnn2c(C)c3c(nc12)CCCC3 (centres undefined)	21.0	0.0	nt	4.9*	11.0%	1.01
CCCOc1ccc(C(=O)N2CCN(c3ccc(N)cc3Cl)CC2)cc1	0.0	9.0	i	1.13	3.0%	1.02
COC(=O)[C@H](CCSC)NC(=O)N1CCN(c2cccc(C(F)(F)F)c2)CC1	6.0	9.0	i	1.06	5.0%	0.99
SMILES	PMK inhibit	MK inhibit	Spn DPM-DC inh	Autofluor 339	NADH enzymes	Abs 340nm
Clc1ccc2[nH]c3c(NCC4CCCO4)ncnc3c2c1 (centres undefined)	11.0	2.0	i	2.5*	9.0%	1.08
COc1ccc(-c2ccc(-c3noc(-c4ccccc4F)n3)c(OC)n2)cc1	7.0	7.0	nt	3.7*	7.0%	1.08
Cc1cc(-n2c(C)cc(C(=O)COc3ccc4ccc(=O)oc4c3)c2C)no1	12.0	0.0	nt	4.22*	6.0%	1.08
COc1nc2ccccc2cc1-c1noc(-c2cccnc2)n1	13.0	7.0	i	1.48	7.0%	1.02
COc1ccc(S(=O)(=O)n2nc(OC(=O)c3ccco3)cc2N)cc1	11.0	0.0	i	1.06	4.0%	1.02
COc1ccc2[nH]c(=O)c(CN(C(=O)c3ccccn3)c3ccccc3)cc2c1	10.0	13.0	nt	3.36*	12.0%	1.05
CCOC(=O)N1CCC(NC(=O)C2CCCCN2S(=O)(=O)c2ccc(F)cc2)CC1 (centres undefined)	0.0	7.0	i	1.09	2.0%	1.08
O=C(CN1C(=O)CCS(=O)(=O)c2ccccc21)Nc1cccc(F)c1	0.0	1.0	i	1.04	1.0%	1.02
Cc1onc(-c2ccccc2Cl)c1C(=O)Nc1ccc(-c2cn3cccnc3n2)cc1	18.0	0.0	nt	5.24*	9.0%	1.09
Cc1cc(C)n2nc3ccccc3c2n1	10.0	2.0	i	1.98	4.0%	1.05
CCCCC(=O)Nc1nn(CCC)c2nc3ccccc3cc12	4.0	5.0	i	1.44	3.0%	0.99
COc1ccc2[nH]c(=O)c(-c3noc(-c4ccccc4)n3)cc2c1	0.0	7.0	nt	3.57*	4.0%	1.04
CC(C)c1ccc2oc(-c3ccc(N)cc3)nc2c1	4.0	14.0	nt	2.12*	9.0%	1.24
C=CCNc1oc(-c2cccc3ccccc23)nc1C#N	4.0	7.0	nt	2.93*	4.0%	1.03
CC1(C)Cc2c(c(N3CCOCC3)nc3sc(C(=O)N4CCCCC4)c(N)c23)CO1	3.0	4.0	nt	2.13*	4.0%	1.07
Cc1cc(CC(=O)O)c(C)cc1CC(=O)O	0.0	8.0	i	1.03	4.0%	1.02
CCOC(=O)c1sc(NC(=O)c2noc3c2CCCC3)c(C(=O)OCC)c1C	5.0	12.0	nt	2.15*	3.0%	0.98
N#Cc1c(N)nc(N2CCCC2)c(C#N)c1-c1ccc(Cl)cc1	8.0	3.0	i	1.09	4.0%	1.03
Cc1ccc2cc3c(NC(=O)CC(C)C)nn(C)c3nc2c1	0.0	15.0	i	1.96	6.0%	1.03
Cc1cccc(S(=O)(=O)c2c(N)n(/N=C/c3cccnc3)c3nc4ccccc4nc23)c1	9.0	15.0	nt	3.69*	12.0%	1.09
